Source: PubChem BioAssay (NCATS)
Inconclusive results are not listed. Active and inactive are the calls of the source. Unless noted, calls follow the shape of the dose curve; as a rule, active = well fitted curve in the direction sought with a large enough effect; inconclusive = small, poorly fitted or top-dose-only effect, or another doubt; inactive = no such curve, though single readings can be large; an effect the other way counts as inactive or inconclusive.

Tests used:
[1] = qHTS for Inhibitors of the Functional Ribonucleoprotein Complex (vRNP) of Lymphocytic Choriomeningitis Arenaviruses (LCMV): Viability assay - alamar blue signal for LCMV Primary Screen (AID 1347085; calls by dose curve; tested in HEK293 reporter line; also: series mostly up to about 57 µM; nearly all actives have a fitted effect of over 80% in size)
[2] = biological target: Nucleoprotein (Lymphocytic choriomeningitis virus (strain Armstrong)) (UniProt P09992); assay: qHTS for Inhibitors of the Functional Ribonucleoprotein Complex (vRNP) of Lymphocytic Choriomeningitis Arenaviruses (LCMV): LCMV Primary Screen - GLuc reporter signal (AID 1347086; calls by dose curve; also: series mostly up to about 57 µM; nearly all actives have a fitted effect of over 70% in size)
[3] = qHTS of pediatric cancer cell lines to identify multiple opportunities for drug repurposing: Primary screen for TC32 cells (AID 1347089); also: nearly all actives have a fitted effect of over 60% in size
Outline: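 Luminescent CellTiter-Glo read-out of metabolically active TC32 cells after 48 h compound exposure. Primary: MIPE 11-point, 0.78 nM–46 µM; NPC 8-point, 0.59 nM–46 µM. Confirmatory: 11-point dilutions.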

[4] = qHTS of pediatric cancer cell lines to identify multiple opportunities for drug repurposing: Primary screen for DAOY cells (AID 1347090); also: series mostly up to about 46 µM; nearly all actives have a fitted effect of over 55% in size
Outline: (§1)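 Cell viability, CellTiter-Glo luminescence; 500-1,000 cells/well, 8- or 11-point titration, 48 h compound exposure at 37 degrees C, 5% CO2. Controls: DMSO neutral, bortezomib 2.3 µM final as positive.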

[5] = qHTS of pediatric cancer cell lines to identify multiple opportunities for drug repurposing: Primary screen for SJ-GBM2 cells (AID 1347091)
Outline: as §1

[6] = qHTS of pediatric cancer cell lines to identify multiple opportunities for drug repurposing: Primary screen for A673 cells (AID 1347092); also: nearly all actives have a fitted effect of over 45% in size
Outline: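 A673 cells (500-1,000 cells/well in growth media) were pre-incubated 5 h at 37 degrees C, then exposed to compounds for 48 h. Viability was read as CellTiter-Glo luminescence; concentration-response curves came directly from the primary screen.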

[7] = qHTS of pediatric cancer cell lines to identify multiple opportunities for drug repurposing: Primary screen for SK-N-MC cells (AID 1347093); also: series mostly up to about 46 µM
Outline: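 Metabolically active cells were quantified by ATP-dependent luminescence (CellTiter-Glo, 15 min at room temperature) following 48 h treatment. Cells had been plated at 500-1,000 per well and settled for 5 h beforehand.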

[8] = qHTS of pediatric cancer cell lines to identify multiple opportunities for drug repurposing: Primary screen for BT-37 cells (AID 1347094); also: series mostly up to about 57 µM
Outline: (§2)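 Plated cells (500-1,000 per well, growth media) were allowed to settle for 5 hours, treated with compound dilutions for 48 hours, then lysed with CellTiter-Glo for 15 min at room temperature before luminescence reading.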

[9] = qHTS of pediatric cancer cell lines to identify multiple opportunities for drug repurposing: Primary screen for NB-EBc1 cells (AID 1347095)
Outline: as §2

[10] = qHTS of pediatric cancer cell lines to identify multiple opportunities for drug repurposing: Primary screen for U-2 OS cells (AID 1347096); also: nearly all actives have a fitted effect of over 50% in size
Outline: (§3)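 Cells (500-1,000/well) rested 5 h, then received compounds for 48 h; metabolically active cells were measured by CellTiter-Glo luminescence. Final concentrations spanned up to 46 µM (MIPE, 11-point) or 0.59 nM-46 µM (NPC, 8-point) in primary screens, 11-point in follow-ups.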

[11] = qHTS of pediatric cancer cell lines to identify multiple opportunities for drug repurposing: Primary screen for Saos-2 cells (AID 1347097); also: nearly all actives have a fitted effect of over 40% in size
Outline: as §2

[12] = qHTS of pediatric cancer cell lines to identify multiple opportunities for drug repurposing: Primary screen for SK-N-SH cells (AID 1347098); also: nearly all actives have a fitted effect of over 65% in size
Outline: as §3

[13] = qHTS of pediatric cancer cell lines to identify multiple opportunities for drug repurposing: Primary screen for NB1643 cells (AID 1347099); also: nearly all actives have a fitted effect of over 50% in size
Outline: as §2

[14] = qHTS of pediatric cancer cell lines to identify multiple opportunities for drug repurposing: Primary screen for LAN-5 cells (AID 1347100)
Outline: as §3

[15] = qHTS of pediatric cancer cell lines to identify multiple opportunities for drug repurposing: Primary screen for Rh18 cells (AID 1347102); also: nearly all actives have a fitted effect of over 65% in size
Outline: as §3

[16] = qHTS of pediatric cancer cell lines to identify multiple opportunities for drug repurposing: Primary screen for RD cells (AID 1347104); also: nearly all actives have a fitted effect of over 55% in size
Outline: as §2

[17] = qHTS of pediatric cancer cell lines to identify multiple opportunities for drug repurposing: Primary screen for MG 63 (6-TG R) cells (AID 1347105); also: nearly all actives have a fitted effect of over 50% in size
Outline: as §2

[18] = qHTS of pediatric cancer cell lines to identify multiple opportunities for drug repurposing: Primary screen for control Hh wild type fibroblast cells (AID 1347106);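 also: series mostly up to about 46 µM; a drop in luminescence marks cytotoxicity and a rise apparent proliferation; nearly all actives have a fitted effect of over 55% in size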
Outline: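 Viability after 48 h compound treatment at 37C, 500-1,000 cells/well, read as ATP luminescence with CellTiter-Glo. Primary screens used 11-point (MIPE, 0.78 nM-46 µM) or 8-point (NPC, 0.59 nM-46 µM) final concentrations; follow-up screens used 11-point dilutions.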

[19] = qHTS of pediatric cancer cell lines to identify multiple opportunities for drug repurposing: Primary screen for BT-12 cells (AID 1347101); also: nearly all actives have a fitted effect of over 25% in size
Outline: as §3

[20] = qHTS of pediatric cancer cell lines to identify multiple opportunities for drug repurposing: Primary screen for OHS-50 cells (AID 1347103); also: nearly all actives have a fitted effect of over 40% in size
Outline: as §3

Measured: Potency

Nucleoprotein (Lymphocytic choriomeningitis virus (strain Armstrong)), sequence (P09992 whole entry, looked up): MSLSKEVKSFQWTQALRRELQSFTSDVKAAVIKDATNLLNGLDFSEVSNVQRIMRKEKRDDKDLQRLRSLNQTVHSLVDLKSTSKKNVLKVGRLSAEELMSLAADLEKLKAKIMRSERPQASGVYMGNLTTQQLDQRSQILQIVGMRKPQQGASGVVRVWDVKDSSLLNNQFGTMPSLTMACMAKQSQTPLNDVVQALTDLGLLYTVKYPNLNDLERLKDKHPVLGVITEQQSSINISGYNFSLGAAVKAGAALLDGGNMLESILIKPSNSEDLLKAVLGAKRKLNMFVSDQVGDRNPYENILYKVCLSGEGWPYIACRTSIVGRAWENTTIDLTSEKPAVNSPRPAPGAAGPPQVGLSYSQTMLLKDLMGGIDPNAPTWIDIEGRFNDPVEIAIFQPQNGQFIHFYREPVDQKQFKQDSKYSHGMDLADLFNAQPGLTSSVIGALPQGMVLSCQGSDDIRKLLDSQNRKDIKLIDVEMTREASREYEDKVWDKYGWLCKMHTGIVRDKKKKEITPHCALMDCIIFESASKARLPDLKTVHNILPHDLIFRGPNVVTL

CCOP(=O)(NC(C)C)Oc1ccc(SC)c(C)c1 (stereo unspecified)
inactive: [1] | [2] | [3] | [4] | [5] | [6] | [7] | [8] | [9] | [10] | [11] | [12] | [13] | [14] | [15] | [16] | [17] | [18]

CCC(=O)O[C@@H]1C=C2CCC3C(CCC4(C)C3CC[C@@H]4OC(=O)CC)C2CC1 (stereo partly specified)
inactive: [1] | [2] | [3] | [4] | [5] | [6] | [7] | [8] | [9] | [10] | [11] | [12] | [13] | [14] | [19] | [15] | [20] | [17] | [18]

CCN(CC)C(=O)c1ccc(C2=CC3(CCNCC3)Oc3cccc(O)c32)cc1
inactive: [1] | [2] | [3] | [4] | [5] | [6] | [7] | [8] | [10] | [11] | [12] | [14] | [19] | [15] | [17] | [18]

Fc1cc(Br)ccc1CBr
inactive: [1] | [2] | [3] | [4] | [5] | [6] | [7] | [8] | [10] | [11] | [12] | [13] | [14] | [19] | [15] | [20] | [17] | [18]

COC(=O)c1cncn1C(C)c1ccccc1 (stereo unspecified)
inactive: [1] | [2] | [3] | [4] | [5] | [6] | [7] | [8] | [9] | [10] | [12] | [13] | [14] | [19] | [15] | [20] | [16] | [17] | [18]

CN(C)NC(=O)CCC(=O)O
inactive: [1] | [2] | [3] | [4] | [5] | [6] | [7] | [8] | [9] | [10] | [12] | [14] | [19] | [15] | [16] | [17]
